# Bioassay records from PubChem.
# Sampled rows, rich in hits. Any-hit rate of the full collection: about 15%.
# Pf growth 48h: P. falciparum growth inhibition at 48 hours (one generation); hit rate 5.9% among 310,000; Potency, µM (highest dose often 28.7 µM), usual class: inhibitors; P. falciparum luciferase growth in erythrocytes, 48 h; AID 504832
#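 Here the parasites carry a stable luciferase gene and grow inside erythrocytes in Albumax-based RPMI medium with compound for one erythrocytic cycle. Activity is scored as loss of luminescent signal.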
# Pf growth 96h: P. falciparum growth inhibition at 96 hour, primary screen for plastid delayed-death inhibitors. P. falciparum luciferase reporter growth, 96 h. Potency, µM (highest dose often 28.7 µM), hits mostly inhibitors. hit rate 6.9% among 320,000
#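 P. falciparum expressing integrated firefly luciferase, in erythrocytes at 2% hematocrit, 0.05% parasitemia, incubated with compounds 96 h at 37 C, 5% CO2. Growth inhibition read as loss of luminescence; two-generation exposure targets delayed-death apicoplast inhibitors.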
# HCV inhibitor: inhibitors of hepatitis C virus infection | Huh7.5.1 HCVcc-Cre infection, luciferase reporter, 44 h | hit rate 3.4% among 340,000 | Potency, µM (series often up to 41.8 µM), most hits filed as inhibitors
#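 HCVcc-Cre virus at an moi near 0.5 was added right after compound to cells cultured 4 h from seeding (1,000 cells/well). Luciferase activity was determined 44 h later, 15 min after substrate addition at RT.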
# HCMV antiviral: inhibitors of human cytomegalovirus; hit rate 4.5% among 410,000; HFF cells, HCMV-luciferase reporter, 72 h; active compounds read low; activity change, negative = inhibition, % at 57.5 µM; in the data active means activity change below about -60%; inconclusive means no clear call, values can overlap the other calls; inactive means above about -39%
#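 Two-dose cell screen: HFF monolayers treated with compounds and infected with luciferase-expressing HCMV at 1 PFU/cell, 72 h at 37C, then lysed for luciferase measurement.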
# SARS PLP yeast: inhibitors of SARS-CoV papain-like protease in yeast | S. cerevisiae expressing SARS-CoV PLpro, growth rescue | Potency, µM (highest dose often 32.9 µM), actives largely listed as activators | hit rate 0.19% among 330,000; calls by dose curve; further: nearly all actives have a fitted effect of over 55% in size
# Sm TGR inh: inhibitors of Schistosoma mansoni thioredoxin glutathione reductase | Q962Y6 | purified TGR, DTNB reduction, TNB absorbance 405 nm | Potency, µM (doses to about 114 µM), most hits filed as inhibitors | AID 485364 | hit rate 3% among 360,000; further: nearly all actives have a fitted effect of over 60% in size
#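 First, TGR (20 nM dispensed) and NADPH were mixed with compound. Second, a 15 min room-temperature incubation followed. Third, further NADPH and then DTNB were added to start the reaction. Finally, TNB absorbance was monitored kinetically.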
# A number is an active result; 0 = inactive; ? = inconclusive; - = no result given. Unless noted, the call rests on the fitted dose curve; in most records, active means well fitted curve in the direction sought with a large enough effect; inconclusive means small, poorly fitted or top-dose-only effect, or another doubt; inactive means no such curve, though single readings can be large; an effect the other way counts as inactive or inconclusive.
SMILES,Pf growth 48h,Pf growth 96h,HCV inhibitor,HCMV antiviral,SARS PLP yeast,Sm TGR inh
CC(=O)c1nn(-c2cccc(Br)c2)cc1C(=O)c1ccc(C)cc1,-,0,?,-69,0,0
COc1ccc(NC(=O)CN(c2ccc([N+](=O)[O-])cc2)S(=O)(=O)c2ccccc2)cc1,?,0,?,0,0,0
CC(=O)Nc1cccc(NC(=O)CS(=O)(=O)c2cn(CC(=O)N(C(C)C)C(C)C)c3ccccc23)c1,?,11.7µM,0,0,0,0
CCC(=O)N(CCc1ccccc1)Cc1cc2cc(OC)ccc2[nH]c1=O,2.1µM,0,0,0,0,0
COc1ccccc1C(=O)Nc1ccc(NC(=O)c2ccco2)cn1,0,0,?,0,0,0
COc1cc2c(cc1NC(=O)Nc1ccc(C)cc1)oc1ccccc12,-,0,?,0,0,0
CCCCCCCCCC(=O)NO,0,?,-,-,-,-
Cc1ccn2c(=S)[nH]nc2c1,-,-,-,-67,-,-
COc1ccc(C(=O)NC(CO)c2nnc(SCc3ccc(Cl)c(Cl)c3)n2C)cc1 (centres undefined),0,?,0,0,0,0
Cc1ccc(S(=O)(=O)NCCCNS(=O)(=O)c2ccccc2[N+](=O)[O-])cc1,0,0,0,0,0,0
Cc1ccc(OCc2cc(C(=O)N(C)Cc3cnc4ccccn34)no2)cc1C,0,?,11µM,?,0,0
COc1cccc(CN(C)C(=O)c2cccc(S(=O)(=O)N3CCN(Cc4ccccc4)CC3)c2)c1OC,?,?,7.9µM,-74,0,0
CCOc1cc(C(=S)N2CCOCC2)ccc1OS(=O)(=O)c1ccc(OC)cc1,0,?,?,0,0,0
CCOC(=O)C1CCN(C(=O)c2ccc3c(=O)n4nc(Nc5cc(C)ccc5C)sc4nc3c2)CC1,?,2.9µM,0,?,0,0
C[C@@]12C(=O)Nc3ccc(Br)cc3C(=O)N1[C@H]1c3cc(Cl)ccc3OC[C@@H]1[C@@H]2c1ccccc1,3.7µM,3.29µM,?,-,0,0
CC[C@@]12C(=O)N(c3cccc(Cl)c3)C(=O)N1[C@H](c1cccc(C)c1)[C@@H]1C(=O)N(Cc3ccccc3)C(=O)[C@@H]12,4.7µM,5.2µM,?,0,0,0
CCOC(=S)SCC(=O)Nc1nc(-c2ccccc2)cs1,?,?,0,-72.8,0,0
Cc1c(Nc2ccc3nonc3c2[N+](=O)[O-])c(=O)n(-c2ccccc2)n1C,0,0.657µM,0,0,0,0
CC(=O)c1ccc2c(c1)N(CCCN1CCC(CCO)CC1)c1ccccc1S2,8.1µM,?,3.2µM,0,-,0
COc1ccc(/C(N)=N/OC(=O)C2CCCCC2)cc1OC,0,0,?,0,0,0
COc1cc(/C=C/C(=O)c2cccc([N+](=O)[O-])c2)cc(OC)c1OC,0,0,11µM,0,0,0
Cc1cccn2c(=O)c(C=O)c(Sc3ncccn3)nc12,?,0,?,0,0,22µM
Cc1cc(NC(=O)CSc2nnc(COc3cccc(C)c3C)n2Cc2ccco2)no1,0,0,0,-,0,0
CC(=NNC(=S)N1CCN(c2ccccn2)CC1)c1nccs1,-,-,1.26µM,-,-,-
CCCC(=O)C1=C(O)C(C(=O)OC)C(C)(C)CC1=Nc1cccc([N+](=O)[O-])c1 (centres undefined),?,0,0,0,0,0
SMILES,Pf growth 48h,Pf growth 96h,HCV inhibitor,HCMV antiviral,SARS PLP yeast,Sm TGR inh
CCN(CC)CCn1c(NC(=O)c2ccc(C)cc2)nc2ccccc21,0,6.6µM,?,0,0,0
CC(=O)Nc1ccc(NC(=O)c2ccc(-c3ccnn3C)c3ccoc23)cc1,-,-,-,0,-,-
CCOC(=O)c1sc2nc(N3CCOCC3)c3c(c2c1N)CCCC3,0,1µM,?,0,0,0
COC(=O)c1sc(NC(=O)CCCn2nc([N+](=O)[O-])cc2C)c(C(=O)OC)c1C,0,?,?,?,0,0
O=c1c2ccccc2c(-c2ccccc2)nn1-c1ccc(Cl)c(Cl)c1,?,0,0,0,?,0
O=C(Cc1ccc(NC(=O)C2CCN(C(=O)C3CCCC3)CC2)cc1)Nc1cccc(C(=O)N2CCCCC2)c1,-,-,?,0,-,-
CN(C)c1ccc(C2C3C(=O)N(c4ccc(C(=O)O)cc4)C(=O)C3ON2c2ccccc2)cc1 (centres undefined),0,0,0,0,0,0
N#CCSc1nnc(COc2ccc3ccccc3c2)o1,0,-,0,?,0,0
Cc1ccc(S(=O)(=O)Nc2cc3c(cc2C)n(C)c(=O)c(=O)n3C)cc1,-,-,-,0,-,0
Cc1ccc(S(=O)(=O)N2CCN(c3ccnc4cc(Cl)ccc34)CC2)cc1C,?,0,0,?,0,0
CN1CCN(CCCNC(=O)c2cc3c(-c4ccc(Cl)cc4)nn(C)c3s2)CC1,-,?,?,0,0,0
CCOC(=O)c1ccc(N2C(=O)c3n[nH]c(-c4ccco4)c3C2c2ccc(O)c(OCC)c2)cc1 (centres undefined),-,-,-,-105,-,0
CCCn1nnc(NC(=S)NC(=O)C(C)(C)C)n1,0,0,0,?,0,0
CCn1ccc2cc(S(=O)(=O)N3CCCN(C(=O)Nc4ccc(C)c(F)c4)CC3)ccc21,-,-,-,0,-,0
CC(NC(=S)Nc1ccc(OC(F)F)c(Cl)c1)C(C)(C)C (centres undefined),?,?,11µM,?,0,0
Cc1ccn2c(-c3csc(NCc4ccccc4)n3)c(C)nc2c1,13µM,0,10µM,-81,0,0
CCSc1ccc([C@@H]2[C@H]3C(=O)N(CC)C(=O)[C@H]3[C@]3(C(=O)OC)CCCCN23)cc1OC,-,-,0,-,0,-
CCOC(=O)c1c(NC(=O)C(C)Sc2cn(CCNC(=O)c3ccc(OC)c(OC)c3)c3ccccc23)sc2c1CCC2 (centres undefined),-,-,-,-108,-,0
O=C(Cc1ccc([N+](=O)[O-])cc1)N/N=C/c1ccc([N+](=O)[O-])o1,?,?,14µM,0,0,?
Cc1ccccc1C(=O)NC(=S)Nc1ccccc1N1CCCC1,?,0,?,0,0,-
CCN1C(=O)[C@H]2[C@@H](c3ccc(SC4CCCCC4)c(OC)c3)N3CCCC[C@@]3(C(=O)OC)[C@H]2C1=O,3.7µM,12µM,0,0,0,?
COc1ccc(-c2csc(Nc3ccc(C)cn3)n2)cc1OC,0,0,13µM,0,0,-
O=C1Nc2ccc(NS(=O)(=O)c3cccs3)c3cccc1c23,0,10µM,0,0,0,0
Cc1ccc(CCNC(=O)Cn2nc(C)c3c(C)n(-c4ccc(C)cc4)nc3c2=O)cc1,-,-,-,0,-,0
COc1cc(CNC(C)(C)CO)ccc1OCC(=O)NC(C)(C)C,0,0,0,0,0,0
COc1ccc(S(=O)(=O)NCC(c2cccs2)S(=O)(=O)c2ccc(C)cc2)cc1F (centres undefined),-,-,-,0,-,?
